28 compounds from PubChem BioAssay AID540276 (National Center for Advancing Translational Sciences (NCATS), 2011) can be followed below.

In all, about 300,000 compounds went through this assay and about 5,400 (1.8%) were called active. Not shown: some 28% with an inconclusive outcome. Calls follow the shape of the full dose curve; tested in HEK293 cells. The list comes from a sample in which actives are over-represented; it also holds similar structures and randomly drawn compounds.
% is scaled to controls: 0 for no effect and ±100 for the full control effect; potency is read from the fitted curve at half-maximal effect.

The nature of this assay: qHTS for inhibitors of binding or entry into cells for Marburg Virus. The note with it: Marburg virus pseudotyped entry inhibition, cell reporter; series mostly up to 37.8 µM; activity change, negative = inhibition: at the top concentration. A general note: qHTS replaces the single test concentration by a dilution series.
As for `CCC(=O)N1CCc2cc(Br)c(S(=O)(=O)NCCN3CCCCC3CC)cc21` (stereo not drawn), the “activity change, negative = inhibition” value is 1.26% (inactive).

On to `CC(=O)c1ccc(N2CCN(C(=O)CCc3ccccc3)CC2)cc1`, for which the “activity change, negative = inhibition” value was 27.7% (inactive).

As to `Cc1ccc(S(=O)(=O)N(CC(=O)NCc2ccco2)c2ccccc2C)cc1`, the “activity change, negative = inhibition” value was 22.1% [at 46.1 µM] (inactive).

Take `O=C(NCCN1CCOCC1)c1cc(-c2cccs2)nc2ccccc12`: the “activity change, negative = inhibition” value was -10.3% (inactive).

In the case of `Cc1ccc(NC(=S)NCCc2ccc(Cl)cc2)c(C)c1`, the “activity change, negative = inhibition” value was -20.5% (inactive).

For `Cc1ccc(S(=O)(=O)N2CCC(C(=O)N3CCCCCCC3)CC2)cc1`, the “activity change, negative = inhibition” value was 6.29% [at 46.1 µM] (inactive).

Take `Cc1cccc2cc(CN(Cc3nnnn3Cc3ccccc3)C3CCCC3)c(=O)[nH]c12`: the Potency is 16.4 µM (active).

Consider `O=C(OCC(=O)N1CCN(C(=O)c2ccco2)CC1)c1c(Cl)cccc1Cl`, for which the “activity change, negative = inhibition” value was 22.8% (inactive).

Turning to `COc1cc(/C=N/NC(=O)Nc2ccccc2)ccc1OCCOc1ccccc1C`, the Potency is 2.31 µM (active).

For `Cc1nc2ccc(N)nc2nc1C`, the “activity change, negative = inhibition” value was 19.2% (inactive).

For the compound `CCN(CCCNC(=O)CSc1cc(=O)n(C)c2cc(Cl)ccc12)Cc1ccccc1`, the Potency is 11.2 µM (active).

Take `CN(C)c1ccc(CNC2C3CC4CC(C3)CC2C4)cc1` (stereo not drawn): the Potency is 14.6 µM (active).

`CSCCC(NC(=O)COc1ccccc1)C(=O)N(C)CC(=O)Nc1ccc(C)cc1` (stereo not drawn): the Potency result is “inactive”.

Turning to `O=C1CCCCC1Sc1ccc(Cl)cc1[N+](=O)[O-]` (stereo not drawn), the “activity change, negative = inhibition” value is 13% [at 46.1 µM] (inactive).

With `O=C(c1cccc(S(=O)(=O)N2CCOCC2)c1)N1CCOCC1`, the “activity change, negative = inhibition” value was 14% (inactive).

On to `CCN1/C(=C/c2ccc3ccc(C)cc3[n+]2CC)Sc2ccccc21`, for which the Potency is 5.01 µM (active).

`CC1CC(C)CN(CC(=O)Nc2ccc(S(N)(=O)=O)cc2)C1` (stereo not drawn): the “activity change, negative = inhibition” value was 0% (inactive).

With `O=C(N/N=C/c1ccoc1)c1ccc(Cl)cc1Cl`, the “activity change, negative = inhibition” value is -2.57% [at 46.1 µM] (inactive).

As for `N=c1oc2ccccc2cc1C(=O)NCc1ccccc1`, the “activity change, negative = inhibition” value is 6.37% (inactive).

`Cn1c(Cc2cccs2)nnc1SCC(=O)Nc1ccccc1`: the “activity change, negative = inhibition” value was 6.62% (inactive).

Regarding `COCCOC(=O)C1=C(C)NC(=O)NC1c1cc2c(cc1Br)OCO2` (stereo not drawn), the “activity change, negative = inhibition” value was 0.203% [at 46.1 µM] (inactive).

On to `O=C(CSc1ncnc2c1nnn2Cc1ccc(F)cc1)NC1CCCC1`, for which the “activity change, negative = inhibition” value was 1.23% [at 46.1 µM] (inactive).

Regarding `COc1ccccc1CNC(=O)c1ccc(N(C)S(=O)(=O)c2ccc(C)cc2)cc1`, the “activity change, negative = inhibition” value was 0.594% (inactive).

On to `O=C(Cn1c(-c2ccccn2)nc2ccccc21)NCCN1CCOCC1`, for which the “activity change, negative = inhibition” value was -0.271% (inactive).

Turning to `CC(NCC(=O)Nc1ccccc1C(=O)NC1CC1)c1ccccc1Cl` (stereo not drawn), the “activity change, negative = inhibition” value is -20.8% (inactive).

With `Oc1ccccc1N1CCN(C(=S)NCc2ccccc2)CC1`, the “activity change, negative = inhibition” value is 2.88% [at 46.1 µM] (inactive).

`O=C(NCC(=O)N1CCN(c2ccccc2F)CC1)c1cccs1`: the “activity change, negative = inhibition” value is 29.6% (inactive).

In the case of `Cc1ccc2nc3n(c(=O)c2c1)CCC3`, the “activity change, negative = inhibition” value was -3.59% (inactive).
